Measured values: PubChem BioAssay (NCI)
Where “and” joins values, the source holds several entries; their conditions need not be identical. Equal values may be shown once. The panel holds about 83,000 compounds, 20% with a hit somewhere; the sample as a whole holds those more often.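 Step 1: grow cells in 96-well plates. Step 2: add test compound at a single concentration. Step 3: incubate 48 h. Step 4: record percent growth.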 Calls of active or inactive are those of the source. Rule for the calls: active = growth percent below 10; inactive = the rest.

Legend:
Assay in all cases: NCI-60 one-dose screen, 48 h (100 = growth as untreated, 0 = no growth, -100 = all killed)
Conditions in all cases: 10 µM unless noted
[1] = test system: HCT-15 colon
[2] = test system: HT29 colon
[3] = test system: SNB-75 CNS
[4] = test system: SNB-19 CNS
[5] = test system: U251 CNS
[6] = test system: PC-3 prostate
[7] = test system: SK-MEL-5 melanoma
[8] = test system: UACC-62 melanoma
[9] = test system: LOX IMVI melanoma
[10] = test system: SK-MEL-28 melanoma

Measured: growth

O=C(O)C1C2CCC1C(O)C2 (stereo unspecified)
inactive: [1] 106% and 103% | [2] 102% | [3] 101% and 92.9% | [4] 102% and 108% | [5] 94.6% and 99.6% | [6] 110% and 95.9% | [7] 101% and 110% | [8] 110% and 108% | [9] 95.4% and 95.5% | [10] 104% and 110%

OB(O)c1ccsc1-c1nc2ccc3[nH]ncc3c2c2c1CCCC2
inactive: [1] 31.3% | [2] 45.9% | [3] 35.2% | [4] 76.1% | [5] 65.9% | [6] 69.4% | [7] 57.6% | [8] 45.2% | [10] 72.8%

CONC1=Nc2cc(NC(N)=NCc3ccccc3)c(N(C)C3CCCCC3)cc2OC1
inactive: [1] 101% | [2] 29.5% | [3] 40.9% | [4] 68.8% | [5] 53.1% | [6] 51.1% | [7] 74.9% | [8] 70.1% | [10] 87.9%

Nc1c(C(=O)Nc2ccncc2)sc2nc3c(cc12)CCCCCCCC3
active: [1] -82.2% | [2] -92.6% | [3] -96.2% | [4] -77.1% | [5] -89.2% | [6] -18.9% | [7] -96.1% | [8] -94.9% | [9] -84.7% | [10] -91.4%

COc1ccc(C/C(C)=C(/c2ccc(OCCN3CCCCCC3)cc2)c2ccc(OC(=O)c3ccccc3)cc2)cc1
inactive: [1] 100% | [2] 89.9% | [3] 110% | [4] 102% | [5] 107% | [6] 101% | [7] 109% | [8] 99.1% | [10] 106%

CCCN1C(=O)/C(=c2\sc3n(c2=O)NC2C(N=3)N(CC)C(=O)N2CC)c2ccccc21 (stereo unspecified)
inactive: [1] 24.6% | [2] 13.5% | [3] 12.9% | [4] 40.2% | [5] 29.9% | [6] 42.5% | [7] 41.8% | [8] 31.8% | [10] 54.5%

C=C1C(=O)O[C@H]2[C@H]1CC/C(CNS(=O)(=O)c1ccc3ccccc3c1)=C\CC[C@@]1(C)O[C@@H]21
inactive: [3] 38.2% | [4] 71.9% | [5] 48.9% | [6] 53.6% | [7] 31.8%
active: [1] -78.5% | [2] -78.2% | [8] -12% | [10] -8.36%

O=C(CCN1CCOCC1)Nc1cccc(-n2cc(-c3ccncc3)c(-c3ccc(Cl)c(O)c3)n2)c1
active: [2] -7.51% | [3] -1.7%
inactive: [1] 28.5% | [4] 48.8% | [5] 27.7% | [6] 11.4% | [7] 20.3% | [8] 43.1% | [10] 49.6%

Cn1cc(C2=C(c3cccc4ccccc34)C(=O)NC2=O)c2cc(Br)ccc21
inactive: [1] 91.3% | [2] 90.5% | [3] 37.9% | [4] 108% | [5] 91.7% | [6] 97.3% | [7] 93.5% | [8] 112% | [10] 111%

CCCCCC#CC1OC23CCCCC2C(C#N)(C(=N)O3)C1(C#N)C#N (stereo unspecified)
inactive: [1] 102% | [2] 88% | [3] 88.5% | [4] 95% | [5] 96.4% | [6] 81% | [7] 96.7% | [8] 83.1% | [9] 89.7% | [10] 109%

COc1ccc(-c2cc(=O)c3c(O)cc(O)cc3o2)cc1
inactive: [1] 103% and 100% | [2] 110% and 109% | [3] 99.1% and 118% | [4] 105% and 83.4% | [5] 92.9% and 84% | [6] 94.9% and 83.8% | [7] 104% and 92.7% | [8] 104% and 96.9% | [10] 113% and 111%

C=C1C(=O)O[C@@H]2[C@H]3[C@H](COC(C)=O)[C@@H](OC(C)=O)C[C@H]3C(=C)[C@@H](O)C[C@@H]12
inactive: [1] 91.5% | [2] 89.6% | [3] 74.8% | [4] 93.7% | [5] 89.9% | [6] 88.9% | [7] 89.2% | [8] 85% | [10] 106%

CCOC(=O)CCCn1c(-c2ccccc2)cc(-c2ccccc2)c(C#N)c1=O
inactive: [1] 82.3% | [2] 88.1% | [3] 71.2% | [4] 93.5% | [5] 98.7% | [6] 63.8% | [7] 92.7% | [8] 59% | [10] 88.7%

COc1cc2c(cc1OCCCOC1=C=C=C(c3ccc4c(c3)c3cc(-c5ccc(OCCCOc6cc7c(cc6OC)C(=O)N6CCC[C@H]6C=N7)cc5)ccc3n4S(=O)(=O)c3ccc(C)cc3)C=C1)N=C[C@@H]1CCCN1C2=O
inactive: [1] 69.4% | [2] 37.7% | [4] 61.6% | [6] 42.7% | [7] 39% | [10] 64.8%
active: [3] 4.32% | [5] -29.8% | [8] -14.1%

CCN1CCN(C(=O)[C@]23CC[C@@H](C)[C@H](C)[C@@H]2C2=CC[C@@H]4[C@@]5(C)CCC(=O)C(C)(C)[C@@H]5CC[C@@]4(C)[C@]2(C)CC3)CC1
active: [1] 8.58% | [2] -12% | [3] -3.49% | [5] -44.9% | [6] 4.66% | [7] -84.1% | [8] -46.1% | [9] -85.2% | [10] -64.7%
inactive: [4] 20.9%

CCOC(=O)N(O)c1ccc(/C=C/c2ccccc2)cc1
inactive: [1] 69.8% and 72.3% | [2] 66.8% and 53.7% | [3] 93.6% and 96.4% | [4] 91.2% and 74.5% | [5] 54.6% and 58.1% | [6] 55% and 67.5% | [7] 66.2% and 57.1% | [10] 103% and 108%
29.4% (inactive) and -29.2% (active): [8]

Cc1ccc2nc3ccccc3c(NCc3ccc(Cl)cc3)c2c1
active: [2] 5.35%
inactive: [1] 14.5% | [3] 66.5% | [4] 50.3% | [5] 25.1% | [6] 39.1% | [7] 54% | [8] 74% | [10] 75.5%

COc1cc2cc(NCc3ccncc3)nc(C)c2cc1OC
inactive: [1] 82.9% | [2] 91.6% | [3] 97% | [4] 93.8% | [5] 78.5% | [6] 77.8% | [7] 95.2% | [8] 97.8% | [9] 88% | [10] 99.2%

CCOC(=O)C1=C(C)NC(=O)NC1c1c(Cl)n(-c2ccccc2)c2ccccc12 (stereo unspecified)
inactive: [1] 85.8% | [2] 80.7% | [3] 84.8% | [4] 83.9% | [5] 89.2% | [6] 56.7% | [7] 75.4% | [8] 68.4% | [10] 94.1%

COc1ccc(/C=N/NC(=O)CN2CCN(c3cc4c(cc3F)c(=O)c(C(=O)O)cn4C3CC3)CC2)cc1O
inactive: [1] 109% | [2] 96.1% | [3] 106% | [4] 94.4% | [5] 95.3% | [6] 93% | [7] 89.8% | [8] 97.6% | [10] 109%

OCc1cc(CN2CCCCC2)c(O)c2ncccc12
inactive: [1] 20% | [2] 41.6% | [3] 81.1% | [4] 57.3% | [5] 40.5% | [6] 46.9% | [7] 74.2% | [8] 55.3% | [10] 60.7%

O=C1/C(=C/c2ccc(F)c(F)c2)CN(C(=O)C(Cl)Cl)C/C1=C\c1ccc(F)c(F)c1
active: [1] -74.9% | [2] -26.6% | [3] -84.7% | [4] -93.1% | [5] -99.3% | [6] -85.2% | [7] -95.3% | [8] -85.2% | [10] -92.6%

OCCN1CCN(c2cc(-c3cccc(OC(F)(F)F)c3)nc3ccc(N4CCCC4)cc23)CC1
inactive: [1] 10.9% | [3] 53.5% | [4] 74.1% | [5] 29.3% | [6] 25.9% | [7] 46.7% | [8] 59.6% | [10] 71.1%
active: [2] 5.34%

CN1C(=O)N(C)C2(c3ccccc3)N(CC(=O)Nc3ccccc3O)C(=O)NC12c1ccccc1 (stereo unspecified)
inactive: [1] 103% | [2] 111% | [3] 74.3% | [4] 100% | [5] 105% | [6] 90.3% | [7] 101% | [8] 91% | [9] 96.8% | [10] 123%

COC(=O)/C=C1/SC(=Nc2ccc([N+](=O)[O-])cc2)N(CCc2c[nH]c3ccccc23)C1=O
inactive: [1] 29.9% | [2] 51.8% | [3] 84.3% | [4] 69.2% | [5] 46.9% | [6] 63.4% | [7] 84.9% | [8] 51% | [10] 76.8%

O=Nc1ccc(NO)c2ccccc12
inactive: [1] 99.5% and 95.7% | [2] 106% and 35.3% | [3] 95.8% and 90.8% | [4] 118% and 99% | [5] 101% and 79% | [6] 81.9% and 36.4% | [7] 94.1% and 81.3% | [8] 95.9% and 61.9% | [10] 113% and 94.6%

COC1/C=C/OC2(C)Oc3c(C)c(O)c4c(O)c(c(C=NOC(c5ccccc5)c5ccccc5)c(O)c4c3C2=O)NC(=O)/C(C)=C/C=C/C(C)C(O)C(C)C(O)C(C)C(OC(C)=O)C1C (stereo unspecified)
active: [2] -12.1%
